Assay outcomes as filed in PubChem BioAssay.
Wee1 stabilizer – Wee1 degradation inhibitors, primary screen, cell-based, HeLa, Wee1K328M-luciferase, luminescence; Wee1-like protein kinase (Homo sapiens), P30291; HeLa Luc-Wee1K328M stability; 100% = proteasome inhibitor MG132 effect; reporter increase, % at 5 µM; actives 1.2% (n = 220,000);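 active = activation above the mean of all tested compounds plus 3 SD, set per screening run, cut at about 8.8% in these data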;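 also: cells exposed to compound for 20 h before luminescence read; 0% = DMSO alone and 100% = MG132 at 30 µM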
Bim-Bcl-W – inhibitors of Bim binding to Bcl-W, primary screen, biochemical, multiplexed, bead-based flow cytometry | Bcl-2-like protein 2 (Homo sapiens), Q92843 | Bim peptide-Bcl-W binding | inhibition, % at 10 µM | actives 0.02% (n = 190,000) | AID 952, 2007;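 also: 0% = bound tracer without compound and 100% = peptide blocker; higher means less fluorescent Bim peptide bound to Bcl-W beads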
Target sequence (Q92843 whole entry, looked up): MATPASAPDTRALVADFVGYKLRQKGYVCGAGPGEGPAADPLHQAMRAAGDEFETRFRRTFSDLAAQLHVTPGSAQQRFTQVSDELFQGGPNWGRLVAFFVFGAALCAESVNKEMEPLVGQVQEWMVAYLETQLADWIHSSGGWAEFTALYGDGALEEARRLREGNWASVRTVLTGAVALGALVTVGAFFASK
Bim-Bcl-XL – inhibitors of Bim-Bcl-XL binding, primary screen, biochemical, multiplexed, bead flow cytometry, human Bcl-XL | actives 0.04% (n = 190,000) | Bcl-2-like protein 1 (Homo sapiens), Q07817 | Bim peptide-Bcl-XL binding, fluorescence | inhibition, % at 10 µM
Bim-Bfl-1 – inhibitors of Bim binding to Bfl-1, primary screen, biochemical, multiplexed, bead-based flow cytometry; Bcl-2-related protein A1 (Homo sapiens), Q16548; Bim-Bfl-1 binding inhibition; inhibition, % at 10 µM; actives 0.12% (n = 190,000); AID 1008, 2008;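 also: 0% = wells without compound plus tracer and 100% = blocker peptide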
Target sequence (Q16548 whole entry, looked up): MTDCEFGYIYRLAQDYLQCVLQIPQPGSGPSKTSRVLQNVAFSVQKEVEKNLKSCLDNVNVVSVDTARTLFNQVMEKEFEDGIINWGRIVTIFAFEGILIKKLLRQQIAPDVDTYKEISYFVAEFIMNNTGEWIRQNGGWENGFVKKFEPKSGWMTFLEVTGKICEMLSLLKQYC
Bcl-2 Bim block – inhibitors of Bim-Bcl-2 binding, primary screen, biochemical, multiplexed, human Bcl-2 family. Bead-based flow cytometry, Bim peptide-Bcl-2 binding. inhibition, % at 10 µM. actives 0.06% (n = 190,000). AID 950, 2007; in the data active = inhibition above about 40%;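 also: 0% = no compound wells with probe peptide and 100% = reference peptide inhibitor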
Target sequence (P10415 whole entry, looked up): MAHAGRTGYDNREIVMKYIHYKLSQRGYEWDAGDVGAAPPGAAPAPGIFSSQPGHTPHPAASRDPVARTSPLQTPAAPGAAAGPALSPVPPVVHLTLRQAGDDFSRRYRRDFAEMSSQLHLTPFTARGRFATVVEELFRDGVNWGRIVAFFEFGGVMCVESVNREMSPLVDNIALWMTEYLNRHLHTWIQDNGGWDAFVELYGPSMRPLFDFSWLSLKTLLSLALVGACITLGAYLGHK
Bim-Bcl-B – inhibitors of Bim-Bcl-B binding, primary screen, biochemical, multiplexed, human Bcl-2 family. bead-based flow cytometry, Bim peptide-Bcl-B binding. inhibition, % at 10 µM. Bcl-2-like protein 10 (Homo sapiens), Q9HD36. AID 951, 2007. actives 0.073% (n = 190,000);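 also: 0% = tracer peptide without compound and 100% = reference inhibitor peptide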
* hit, by the source's call; / = no result given. The list is not random: actives were taken first. Their share in the collection is about 1.4%. Rule as the data show it, unless noted: active = inhibition above about 40%.

SMILES | Wee1 stabilizer | Bim-Bcl-W | Bim-Bcl-XL | Bim-Bfl-1 | Bcl-2 Bim block | Bim-Bcl-B
CC(C)(C)C(=O)Nc1ccc(-c2csnn2)cc1 | 11* | / | / | / | / | /
O=Cc1cn(-c2ccccc2)nc1-c1ccc2c(c1)OCCO2 | 9.2* | -5 | -5 | -2 | -4 | -5
O=C(COC(=O)c1c(F)cccc1F)c1ccc[nH]1 | -2 | / | / | / | / | /
O=C1CSC(=S)N1N=C1CCCCCC1 | 13* | -4 | -9 | -17 | -7 | -9
COc1cc2c(cc1OC)C(C)N(S(=O)(=O)c1cn(C)c(C)n1)CC2 (stereo not drawn) | -4 | / | / | / | / | /
COc1cc(/C=C2\SC(N)=NC2=O)ccc1OCC(=O)Nc1ccc(C)cc1 | 8.9* | -12 | -12 | -17 | -7 | -16
CNC(=O)COC(=O)[C@@H](Nc1ccc(S(=O)(=O)N2CCOCC2)cc1[N+](=O)[O-])C(C)C | -3 | -2 | -6 | 0 | -2 | -6
CCOC(=O)C1=C(CC)Nc2ccccc2N=C1NC(=O)c1ccc(S(=O)(=O)N(C)C)cc1 | 0 | 0 | -14 | -16 | -11 | -10
S=C1c2ccccc2CN1c1ccccc1 | 1 | -1 | -4 | 0 | -1 | -5
COc1ccc(CN(C)CC(=O)NC(C)c2ccccc2)c(OC)c1 (stereo not drawn) | -3 | 39 | 30 | 56* | 62* | 60*
S=c1[nH]nc(-c2ccco2)n1/N=C/c1ccccc1Cl | -1 | -2 | -4 | 1 | -3 | -31
Cc1ccc(S(=O)(=O)CCC(=O)OCC(=O)Nc2cc(C)on2)cc1 | -3 | -1 | -2 | 0 | -4 | 0
CC(C)(C)c1[nH]nc2c1C(c1cccnc1)C(C#N)=C(N)O2 (stereo not drawn) | 9.9* | 2 | 0 | -3 | -1 | -3
NS(=O)(=O)c1cc2c(cc1C(F)(F)F)NC(Cc1ccccc1)NS2(=O)=O (stereo not drawn) | 10* | 0 | 0 | -1 | 1 | 0
CC(C)(C=O)C1=CC(=O)c2ccccc2C1=O | 0 | 9 | 2 | 49* | 2 | 15
CCOc1ccccc1C(=O)N[C@H](C(=O)Nc1nc2c(s1)CCCC2)C(C)C | 1 | -7 | -9 | -1 | -2 | -7
CC(C)C(C)(C#N)NC(=O)CSc1nnc(-c2ccccc2)o1 (stereo not drawn) | 1 | -1 | -15 | -12 | -9 | -6
N#C/C(=C\c1cccc([N+](=O)[O-])c1)C(=O)Nc1cccnc1 | 1 | 0 | -4 | 4 | -3 | 7
CCOc1ccc(NC(=O)Nc2ccc3nccnc3c2)cc1 | 9.4* | 0 | 2 | -7 | -1 | -1
COc1ccc(C(=O)N[C@H](C(=O)Nc2nc3c(s2)CCCC3)C(C)C)cc1 | 10* | -6 | -7 | -2 | -2 | -9
Cc1ccc(/C=C/C(=O)N2CCN(c3ncccn3)CC2)o1 | 7 | -2 | -4 | 9 | 1 | -29
O=C(c1ccco1)N1N=C2CCCCCC2C1(O)C(F)(F)F (stereo not drawn) | 11* | -1 | -1 | -6 | -5 | -1
CCN(CC)CCN(C(=O)c1ccc(N2C(=O)CCC2=O)cc1)c1nc2cc3c(cc2s1)OCCO3 | 3 | 4 | 1 | 32 | 43* | 36
COc1ccc(CCNC(=O)C(C(=O)c2ccccc2)n2ccccc2=O)cc1OC (stereo not drawn) | 11* | -3 | -8 | -6 | -4 | -3
O=C(NCCN1CCOCC1)c1ccc(=O)n(Cc2ccc(Cl)cc2)c1 | 0 | 1 | 0 | -3 | -3 | -3
SMILES | Wee1 stabilizer | Bim-Bcl-W | Bim-Bcl-XL | Bim-Bfl-1 | Bcl-2 Bim block | Bim-Bcl-B
O=C1NC(c2ccc3c(c2)OCO3)Oc2ccccc21 (stereo not drawn) | -1 | 0 | -4 | -6 | -12 | -7
CN1C2CCC1CC(NC(=O)CSc1ccc(C(C)(C)C)cc1)C2 (stereo not drawn) | 9.6* | / | / | / | / | /
Cc1[nH]n2c(=O)cc(C(C)(C)C)nc2c1-c1ccccc1 | 9.1* | -1 | -1 | 0 | 0 | -1
N#C/C(=C\c1ccc(-c2ccccc2[N+](=O)[O-])o1)C(N)=O | 1 | / | / | / | / | /
CN(C)CCC(c1ccccc1)c1ccccn1 (stereo not drawn) | 16* | -3 | -3 | 1 | -1 | -2
NC(=S)N(c1ccccc1)c1ccccc1 | 9.6* | -2 | -3 | -2 | 0 | -2
O=C(Nc1ccc(-c2csnn2)cc1)C(Cl)(Cl)Cl | -4 | / | / | / | / | /
Cc1cccc(NC(=O)c2cnc3ccccn3c2=O)c1 | 0 | 0 | 0 | -9 | -9 | -5
C=CCc1c(N(CC)CC)nc(C)[nH]c1=O | 9.3* | / | / | / | / | /
Cc1ccc(N(CC(O)CON=C2c3ccccc3-c3ccccc32)S(C)(=O)=O)cc1 (stereo not drawn) | 0 | -2 | -6 | -15 | -16 | -11
Cn1ncc2c(NNC(=O)c3ccccc3Cl)ncnc21 | 9.3* | -10 | -12 | -12 | -12 | -14
O=C(O)/C=C/C(=O)NNC(=O)c1ccc(Br)cc1 | -3 | 27 | 41* | 35 | 19 | 24
COc1cccc(NC(=O)C2CCC(CNS(=O)(=O)c3cccs3)CC2)c1 (stereo not drawn) | -2 | -3 | -2 | 0 | 1 | 0
Cc1c(N=C2C=C(Br)C(=O)C(Br)=C2)c(=O)n(-c2ccccc2)n1C | -2 | 16 | 3 | 18 | 7 | -15
N#CCC(=N)N1CCN(c2ccccc2Cl)CC1 | -3 | 0 | 2 | -15 | -8 | -9
Cc1nc(-c2ccccc2OC(F)(F)F)[nH]c(=O)c1Cl | 9.2* | / | / | / | / | /
CC1Cc2ccccc2N1C(=O)CSc1nn2c(=O)c(C(C)(C)C)nnc2s1 (stereo not drawn) | 10* | -1 | -2 | -4 | -6 | -8
O=C(NC1CCCCC1)C(c1ccc(F)cc1)N(Cc1ccco1)C(=O)CN1C(=O)c2ccccc2S1(=O)=O (stereo not drawn) | 9.9* | -6 | -5 | -1 | 0 | -4
O=C(CCn1c(=S)oc2ccccc21)NCCC1=CCCCC1 | 11* | / | / | / | / | /
